Data taken from PubChem BioAssay AID2546 (National Center for Advancing Translational Sciences (NCATS), 2010).
Screen size: about 310,000 compounds; about 11,000 (3.5%) were called active. Not shown: some 8% with an inconclusive outcome. The entries come from a sample that favours actives as a whole. A number with no mark means an inactive call. Calls come from the whole dose curve; as a rule, active = well fitted inhibition curve with a large enough effect; inconclusive = small, poorly fitted or top-dose-only effect, or effect the other way; inactive = flat fitted curve, though single readings scatter.

experiment: VP16 counterscreen qHTS for inhibitors of ROR gamma transcriptional activity; conditions: Drosophila S2 Gal4-VP16 UAS-luciferase, luminescence, 20 h; series mostly up to 53.6 µM; activity, negative = inhibition: at the top concentration;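 note: Gal4-VP16 expression switched on by copper sulfate through the metallothionein promoter; nearly all actives have a fitted effect of over 50% in size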
% is set by controls: 0 for no effect and ±100 for the full control effect; potency is the fitted concentration of half-maximal effect.

Compound | activity, negative = inhibition | Potency
O=S(=O)(Nc1ccccc1Cl)c1cccc2nsnc12 | 2.44% | 
Cn1cccc1/C=N/NC(=O)c1ccc(OC(F)(F)C(F)F)cc1 |  | 5.62 µM (active)
O=C(CCS(=O)(=O)c1ccccc1)NC1CCCC1 | -6.21% | 
Cc1ccc(OCC(=O)Nc2ccc3oc(=O)ccc3c2)cc1C | 6.56% | 
NC(=O)c1cc(S(=O)(=O)N2CCCC2)ccc1OCc1ccc(F)cc1 | 3.21% | 
Cc1ccn2c(=O)c(C(=O)NCCC3=CCCCC3)c(O)nc2c1 | 5.55% | 
COc1ccc(-c2cn3ccc(C)cc3n2)cc1 |  | 5.01 µM (active)
COc1cc(SC#N)ccc1N=Cc1c(C)[nH]n(-c2ccc(C)cc2)c1=O |  | 5.62 µM (active)
Cc1ccc(Nc2nc(-c3sc(NC(=O)c4ccccc4)nc3C)cs2)cc1 | -2.11% | 
CN(c1ccccc1)S(=O)(=O)c1ccc(NC(=O)COc2ccccc2)cc1 | 6.26% | 
C/C(=N\N(C)C)c1ccc(OCCOc2ccc([N+](=O)[O-])cc2)cc1 | -9.15% | 
CC1CCN(C(=O)CCNC(=O)c2ccccc2)CC1 | -3.13% | 
O=C(c1ccc(S(=O)(=O)N2CCCC2)cc1)N1CCN(c2ccccc2F)CC1 | -6.82% | 
COc1ccc(-c2c(C)cc3oc(=O)cc(-c4ccccc4)c3c2C)cc1F | 6.07% | 
COc1ccccc1/C=C/C(=O)NC1CC2CCC1C2 (stereo unspecified) | 22.3% | 
CCCn1c(CCNc2nc(-c3ccc(OC)cc3)cs2)nc2ccccc21 | -4.87% | 
CCC1=Nc2cc(C(=O)NCCN3CCCC3)ccc2Sc2ccc(C)cc21 | -4.97% | 
Cc1nnnn1/C(=C\c1ccccc1)C(=O)OCC(=O)N1CC2(C)CC1CC(C)(C)C2 (stereo unspecified) |  | 10 µM (active)
O=C1N=C(N2CCCC2)S/C1=C\c1cccc(Br)c1 | 13.8% | 
Oc1c(C=Nc2cccc3nsnc23)ccc2ccccc12 | -4.1% | 
COc1cc(NC(=S)NCCSc2ccc(C)cc2)cc(OC)c1 |  | 6.31 µM (active)
S=C(NCCC1=CCCCC1)Nc1ccccc1 |  | 5.62 µM (active)

Compound | activity, negative = inhibition | Potency
CC(=O)c1ccc(N2CCN(C(=O)CCc3ccccc3)CC2)cc1 | 10.4% | 
CC1=NN(C(=O)c2ccccc2Br)C(O)(c2cccnc2)C1 (stereo unspecified) |  | 12.6 µM (active)
CCN(CC)c1ccc(/C=N/Nc2nc(C)cc(=O)[nH]2)cc1 | -3.48% | 
COc1cccc(/C=N/Nc2ccc(Cl)nn2)c1 | -15.1% | 
CC(C)c1ccc(NC(=O)[C@@H](NC(=O)N2CC(=O)Nc3ccccc32)C(C)C)cc1 | 12.5% | 
COc1cccc(/C=N/Nc2ncc(C(F)(F)F)cc2Cl)c1O |  | 3.16 µM (active)
COc1ccccc1C(=O)N/C(=C/c1ccco1)C(=O)Nc1ccc(C(=O)O)cc1 | 2.53% | 
CCOC(=O)CSc1ccccn1 | 0.354% | 
COc1ccc(C(=O)NC(=S)N2CCCCC2c2cccnc2)cc1OC (stereo unspecified) |  | 17.8 µM (active)
Cc1ccc(S(=O)(=O)NNC(=O)/C=C/c2cccc(F)c2)cc1 | -0.326% | 
COc1ccc(S(=O)(=O)N2CCOCC2)cc1C(=O)Nc1nc2ccccc2s1 | 1.45% | 
COc1ccc(C)cc1N(C(=O)Cn1nnc(-c2ccc(C)o2)n1)C(C(=O)NC1CCCC1)c1ccncc1 (stereo unspecified) | 12.3% | 
Cc1cccc(C(=O)OCC(=O)Nc2ccc(F)cc2)c1 | -3.7% | 
CCCOc1ccc(-c2c(C(=O)N/N=C/c3ccco3)nnn2-c2nonc2N)cc1 |  | 15.8 µM (active)
CN(C)/N=C/c1cn(-c2ccccc2)nc1-c1cccnc1 |  | inactive
N#C[C@]1(S(=O)(=O)c2ccccc2)C[C@@H]2ON=C(c3cccc(Br)c3)[C@@H]2C1 |  | 11.2 µM (active)
COc1cccc(CNc2ncc(-c3ccccc3)n2C)c1 | -9.84% | 
COc1ccc(CCNc2nc(-c3cccc(NC(C)=O)c3)cs2)cc1OC | 5.47% | 
Cc1ccccc1N/C(SCc1ccc(Cl)cc1)=C(/C#N)C(N)=O | -0.144% | 
O=C1CCC(C(=O)N2CCCCO2)CN1Cc1cccc(C(F)(F)F)c1 (stereo unspecified) | 25.2% | 
CCOC(=O)[C@@H]1[C@H]2COc3ccc(Br)cc3[C@H]2N2C(=O)N(c3ccc(Cl)cc3)C(=O)[C@@]12C | -0.565% | 
COc1ccc(-c2cc(=O)oc3cc(OC(C)C(=O)Nc4ccc(CN5CCOCC5)cc4)ccc23)cc1 (stereo unspecified) | -8.27% | 

Compound | activity, negative = inhibition | Potency
O=C(CCCn1c(SCC(=O)c2ccccc2)nc2ccccc2c1=O)NCC1CCCO1 (stereo unspecified) | -6.43% | 
Cc1ccccc1NC(=S)NC(=O)Cc1ccc(Cl)cc1 |  | 7.08 µM (active)
CCOC(=O)C1CCCN(S(=O)(=O)c2ccc(-n3cnnn3)c(C)c2)C1 (stereo unspecified) | 13.5% | 
Cc1ccc2c(cnn2C(=O)CCC(=O)NC2CCCC2)c1 | 2.56% | 
CCC(C)c1ccccc1NC(=O)CN(C)CC(=O)Nc1ccccc1SC (stereo unspecified) | -15.4% | 
CCOC(=O)c1c(C)[nH]c(C)c1S(=O)(=O)NCCCc1ccco1 | -3.08% | 
CC(=O)NCCc1nc2cc(NC(=O)c3ccccc3)ccc2n1C | -4.52% | 
COCCCNC(=O)Cc1ccc(-n2c(C)nc3cccnc32)cc1 | -6.65% | 
CNC(=S)N/N=C/c1ccc(OCc2ccccc2)c(Br)c1 |  | 3.55 µM (active)
Clc1cccc(CN2COc3c(cc(Cl)c4cccnc34)C2)c1 |  | 1.41 µM (active)
CN(C)c1ccc(-c2nc(NCCN3CCOCC3)c3ccccc3n2)cc1 | -27.7% | 
COc1ccc(-c2nc(-c3ccccc3)no2)c(OC)c1 |  | 4.47 µM (active)
O=C(O)c1ccccc1C(=O)NC1=NN(c2ccccc2)CC1 | -3.3% | 
O=C1/C(=C\c2cccnc2)CN(Cc2ccccc2)C/C1=C\c1cccnc1 |  | 2 µM (active)
NC(=O)c1ccc(Nc2ccc3c(c2)CCC3)c([N+](=O)[O-])c1 | -16.3% | 
NS(=O)(=O)c1cccc(NC(=O)CSc2nc3ccccc3n2-c2ccccc2)c1 | -0.867% | 
COc1ccccc1N1CCN(S(=O)(=O)CCNC(=O)c2ccc(OC(C)C)cc2)CC1 | -17.5% | 
Cc1[nH]nc(-c2ccc(OCc3cnn(-c4ccccc4)c3)cc2O)c1Oc1ccc(Cl)cc1 |  | 3.98 µM (active)
Cc1nc2ccc(C(=O)O)cc2[nH]1 | -8.16% | 
Cc1onc(-c2ccccc2)c1C(=O)N1CCN(S(=O)(=O)c2ccccc2C(F)(F)F)CC1 | 1.76% | 
CC(c1ccccn1)N(C)C(=O)c1ccc2nc(Cc3cccc(Cl)c3)oc2c1 (stereo unspecified) | 8.69% | 
COc1ccccc1C(=O)N(C1=NC(C)CS1)c1ccc(Cl)cc1 (stereo unspecified) | -11.6% | 

Compound | activity, negative = inhibition | Potency
Cn1cnc2c1c(=O)n(Cc1ccccc1C#N)c(=O)n2C | -8.7% | 
COc1ccc(N2CCN(C(=O)[C@@H](NC(=O)c3cc(OC)cc(OC)c3)C(C)C)CC2)cc1 | 3.33% | 
CCC(C)(C)NC(=O)C(c1ccc(O)cc1)N(Cc1ccco1)C(=O)CCC(=O)Nc1ccccn1 (stereo unspecified) | -2.82% | 
COc1cccc(NC(=O)CN(C)C(=O)c2ccccc2CCc2ccccc2)c1 | -5.03% | 
CC(=O)c1ccc(N2CCN(CC(=O)Nc3ccccc3N3CCOCC3)CC2)cc1 | -11.4% [at 10 µM] | 
CSCCC(NC(=O)c1ccc(=O)n(C)n1)c1nc2ccccc2[nH]1 (stereo unspecified) | 3.34% | 
Cc1cc(O)ccc1-c1cnc2ccccc2n1 | -20.2% | 
Cc1nnc(NC(=O)C(c2ccccc2)c2ccccc2)s1 | 7.09% | 
O=C(COC(=O)c1n[nH]c2ccccc12)NCc1ccccc1 | 7.8% | 
CCCSc1nc2sc3c(c2c(=O)n1-c1ccc(OC)cc1)CCN(C)C3 | -0.0853% | 
Cc1nn(CC(=O)NC2CCCCC2)c(=O)c2cccn12 | -0.985% | 
CCOc1ccccc1NS(=O)(=O)c1c[nH]c(C(=O)OC)c1 | 0.313% | 
Cc1ccc(C(=O)c2coc3ccc(O)c(CN(C)C)c23)cc1 | -13.4% | 
COC(=O)[C@]1(S(=O)(=O)c2ccccc2)C[C@@H]2ON=C(c3ccc(OC)cc3)[C@@H]2C1 | 5.28% | 
CC(=O)NCCC(=O)Nc1nc(-c2ccc3c(c2)OCCO3)cs1 | -10% | 
Cc1ccc2nc(SCC(=O)NC3CCCC3)[nH]c2c1 | 4.32% | 
O=C(O)c1ccccc1CSc1nc2ccccc2s1 | -13.2% | 
CCSc1nnc(-c2cc3c(s2)-c2ccccc2CC3)o1 |  | 2.51 µM (active)
O=C1C=CC(=O)N1c1ccc(N2CCCCC2)cc1 |  | 8.91 µM (active)
COc1ccc(Cc2nnc(NC(=O)c3ccc(OC)cc3OC)s2)cc1 | 25.6% | 
O=C(Nc1ccc2c(c1)OCCO2)c1ccc(Cl)c(S(=O)(=O)N2CCCCC2)c1 | 0.74% | 
O=c1oc2ccccc2cc1-c1cn(-c2ccccc2)c(=S)[nH]1 |  | 1.78 µM (active)

Compound | activity, negative = inhibition | Potency
CCCCC1S/C(=N/N=C/c2cccs2)NC1=O (stereo unspecified) |  | 0.316 µM (active)
Cc1ccc(S(=O)(=O)N(CC(=O)Nc2cccnc2)c2ccc(Br)cc2)cc1 | -5.32% | 
CCn1c(O)c(N=NC(=O)c2cccc(S(=O)(=O)N3CCCCC3)c2)c2ccccc21 | 2.98% | 
CN1CN(C)c2ccc([N+](=O)[O-])c3cccc1c23 | -1.56% | 
N#Cc1ccc(C(=O)Nc2nc(-c3cccs3)c(C(=O)C(F)(F)F)s2)cc1 |  | 3.16 µM (active)
Cc1cccn2c(=O)c3cc(C(=O)NCCN4CCOCC4)c(=N)n(Cc4cccnc4)c3nc12 | -1.41% | 
Cc1ccc(-c2nc3ccccc3[nH]c2=O)cc1 | -9.75% | 
Cc1ccc(NC(=O)CCC(=O)c2ccc(Br)cc2)cc1 | -7.45% | 
COc1ccc(C(=O)NC(=S)NNC(=O)c2c(-c3ccccc3)noc2C)cc1 |  | 5.62 µM (active)
COc1cc(/C=C/C(=O)O)cc(S(=O)(=O)Nc2ccccc2C(=O)NCCc2ccccc2)c1OC | -14% | 
CCOC(=O)c1cc(C(=O)Nc2ccc(S(=O)(=O)Nc3ccc(OC)cc3)cc2)nn1C | -13.2% | 
COc1cccc(CN(C)CC(O)COC(c2ccccc2)c2ccccc2C)c1 (stereo unspecified) | -7.19% | 
O=C(N/N=C/c1cccc([N+](=O)[O-])c1)c1ccncc1 | -2.67% | 
O=C1c2cccc3c([N+](=O)[O-])ccc(c23)C(=O)N1CC1CCCO1 (stereo unspecified) |  | 5.62 µM (active)
O=C(COc1ccc(Cl)cc1)NCCS(=O)(=O)N1CCN(c2ccc(F)cc2)CC1 | -4.16% | 
COc1ccc(Cc2nc3ccc(C(=O)NCC4CCOCC4)cc3o2)cc1OC | 29.3% | 
COc1ccc(CCn2ccc(O)c(Cc3ccc(Cl)cc3Cl)c2=O)cc1OC | 7.07% [at 10 µM] | 
COc1ccc(C(O)(C2CCCCC2)C(CN2CCCC2)c2ccccc2)cc1 (stereo unspecified) | -9.79% | 
